From PubChem BioAssay (NCATS) come the findings set out here.

SMILES strings stand for the structures. Results filed as inconclusive are left out. Calls of active or inactive are those of the source. Calls follow the shape of the dose curve; as a rule, active = well fitted inhibition curve with a large enough effect; inconclusive = small, poorly fitted or top-dose-only effect; inactive = flat fitted curve, though single readings scatter. Peptide text beside a SMILES is read from it.

Holding throughout (test): qHTS profiling for inhibitors of Plasmodium falciparum proliferation (AID 504749); also: nearly all actives have a fitted effect of over 60% in size
What all share (conditions): P. falciparum in erythrocytes, SYBR Green DNA, 72 h; series mostly up to 28.7 µM

One test relates to FAB9. Summed up: (§1)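 Three-day growth assay of blood-stage parasites in erythrocytes (0.3% parasitemia, 2.5% hematocrit) at 37 C, 5% CO2, quantified by SYBR Green DNA staining after overnight detergent lysis.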
The next test relates to GB4. In a few lines:
as §1

The subject of another test is HB3. In a few lines:
as §1

A further test deals with ICS. In a few lines: as §1
The test system of a further test is JCK. In a few lines:
as §1

In a further test the test system is N140. Summed up: as §1
A further test relates to P93_24. Summed up:
as §1

Another test deals with P94_40. Summed up: as §1
The test system of another test is PAD. Summed up: as §1
A further test concerns PC15. Summed up:
as §1
Potency is read from the fitted curve at half-maximal effect.

For the compound `COc1ccc(C2(C#N)CCC(C(=O)O)CC2)cc1OC1CCCC1` (stereo not given), the Potency result in the test with FAB9, with GB4, in the test with HB3, in the test on ICS, in the test with JCK and with N140 was “inactive” throughout. Moreover, the Potency entry in the test with P93_24, in the test on P94_40, in the test with PAD and in the test with PC15 was “inactive” each time.

For `O=C(NCCO[N+](=O)[O-])c1cccnc1`, the Potency entry with FAB9, in the test with GB4, in the test with HB3, in the test with ICS, in the test on JCK and with N140 was “inactive” each time. The Potency result in the test on P93_24, in the test with P94_40, with PAD and in the test on PC15 was “inactive” in each case.

`CCC1=C(C)CN(C(=O)NCCc2ccc(S(=O)(=O)NC(=O)NC3CCC(C)CC3)cc2)C1=O` (stereo not given): the Potency result in the test with FAB9, with GB4, in the test on HB3, with ICS, in the test on JCK and in the test with N140 was “inactive” throughout. Also, the Potency entry with P93_24, with P94_40, in the test with PAD and in the test on PC15 was “inactive” in each case.

Turning to `Cc1ncc([N+](=O)[O-])n1CC(C)O` (stereo not given), the Potency result with FAB9, in the test with GB4, in the test on HB3, with ICS, with JCK and in the test on N140 was “inactive” each time. In addition, the Potency entry in the test with P93_24, in the test on P94_40, in the test on PAD and in the test on PC15 was “inactive” throughout.

With `CCN(CC)CCOc1ccc(Cc2ccccc2)cc1`, the Potency result in the test on FAB9, in the test with GB4, with HB3, in the test on ICS, with JCK and in the test on N140 was “inactive” each time. Besides, the Potency entry with P93_24, in the test with P94_40, with PAD and in the test on PC15 was “inactive” each time.

With `N[C@@H](Cc1cc(I)c(Oc2cc(I)c(O)c(I)c2)c(I)c1)C(=O)O`, the Potency result with FAB9, in the test with GB4, with HB3, in the test on ICS, with JCK and in the test with N140 was “inactive” in each case. Also, the Potency entry with P93_24, in the test with P94_40, with PAD and in the test on PC15 was “inactive” throughout.

Consider `C[C@]12CCC(=O)C=C1CC[C@@H]1[C@H]2[C@@H](O)C[C@@]2(C)[C@H]1CC[C@]2(O)C(=O)CO`, for which the Potency entry in the test on FAB9, in the test on GB4, with HB3, in the test on ICS, with JCK and in the test with N140 was “inactive” throughout. Besides, the Potency entry in the test with P93_24, with P94_40, in the test with PAD and in the test on PC15 was “inactive” in each case.

With `CCOc1cc(CC(=O)N[C@@H](CC(C)C)c2ccccc2N2CCCCC2)ccc1C(=O)O`, the Potency result with FAB9, in the test on GB4, with HB3, with ICS, in the test on JCK and with N140 was “inactive” throughout. The Potency result in the test with P93_24, in the test with P94_40, in the test on PAD and in the test on PC15 was “inactive” in each case.

Regarding `Cc1cccc(C)c1OCC(=O)N[C@@H](Cc1ccccc1)[C@@H](O)C[C@H](Cc1ccccc1)NC(=O)[C@H](C(C)C)N1CCCNC1=O`, the Potency in the test on FAB9 is 11.2 µM (active); in the test on GB4 it was 3.79 µM (active); in the test with HB3 it was 7.94 µM (active); in the test with ICS, 0.891 µM (active); in the test on JCK, 7.94 µM (active); in the test with N140 it was 0.708 µM (active). The Potency was 1.12 µM (active) in the test with P93_24, 2.51 µM (active) with P94_40, 0.891 µM (active) in the test on PAD and 3.98 µM (active) in the test on PC15.

With `CCCCc1ccc2nc(NC(=O)OC)[nH]c2c1`, the Potency entry in the test on FAB9, in the test with GB4, in the test with HB3, in the test on ICS, in the test with JCK and in the test with N140 was “inactive” each time. In addition, the Potency result in the test with P93_24, in the test on P94_40, in the test with PAD and in the test with PC15 was “inactive” in each case.

With `Cc1cc2cc3c(C)cc(=O)oc3c(C)c2o1`, the Potency result with FAB9, with GB4, in the test on HB3, in the test with ICS, in the test with JCK and in the test with N140 was “inactive” in each case. For the same compound, the Potency entry in the test with P93_24, in the test with P94_40, in the test on PAD and with PC15 was “inactive” in each case.

In the case of `COc1cc2c(cc1OC)C1CC(=O)C(CC(C)C)CN1CC2` (stereo not given), the Potency entry in the test with FAB9, in the test on GB4, in the test with HB3, in the test on ICS, in the test with JCK and in the test on N140 was “inactive” in each case. For the same compound, the Potency entry with P93_24, in the test with P94_40, in the test with PAD and in the test on PC15 was “inactive” throughout.

Consider `c1ccc2[nH]c(-c3cscn3)nc2c1`, for which the Potency result in the test with FAB9, with GB4, in the test with HB3, in the test with ICS, with JCK and in the test on N140 was “inactive” in each case. Moreover, the Potency entry in the test on P93_24, in the test on P94_40, in the test on PAD and in the test on PC15 was “inactive” each time.

For the compound `COc1cc(OC)c(C(=O)CCCN2CCCC2)c(OC)c1`, the Potency result in the test on FAB9, in the test on GB4, with HB3, in the test with ICS, with JCK and with N140 was “inactive” throughout. Also, the Potency entry with P93_24, in the test with P94_40, with PAD and in the test on PC15 was “inactive” throughout.

Take `CC(C)(S)[C@@H](N)C(=O)O`: the Potency result with FAB9, with GB4, in the test on HB3, in the test with ICS, in the test on JCK and in the test with N140 was “inactive” throughout. Besides, the Potency result in the test on P93_24, in the test with P94_40, in the test on PAD and in the test on PC15 was “inactive” in each case.

For `CCCCCCCCCCCCCCCCCCCCCCO`, the Potency entry in the test on FAB9, in the test with GB4, in the test on HB3, in the test with ICS, in the test with JCK and in the test with N140 was “inactive” each time. The Potency entry in the test with P93_24, in the test on P94_40, in the test on PAD and in the test with PC15 was “inactive” throughout.

For the compound `COC(=O)[C@H](Cc1ccccc1)NC(=O)[C@@H](N)CC(=O)O` (H-Asp-Phe-OMe), the Potency entry in the test on FAB9, in the test on GB4, with HB3, with ICS, in the test with JCK and in the test with N140 was “inactive” each time. Besides, the Potency entry with P93_24, with P94_40, with PAD and in the test with PC15 was “inactive” each time.

Regarding `O=C(NC(Cc1cc(=O)[nH]c2ccccc12)C(=O)O)c1ccc(Cl)cc1` (stereo not given), the Potency result in the test with FAB9, in the test on GB4, in the test with HB3, in the test on ICS, in the test with JCK and in the test on N140 was “inactive” in each case. Besides, the Potency result in the test on P93_24, with P94_40, in the test on PAD and in the test with PC15 was “inactive” throughout.
